Data on 7 compounds can be found in PubChem BioAssay (Tox21).

SMILES strings stand for the structures. Where “and” joins values, the source holds several entries; their conditions need not be identical. Identical values can stand only once. Values without a mark were called inactive. Inconclusive results are not listed. Calls of active or inactive are those of the source. Unless noted, calls follow the shape of the dose curve; as a rule, active = well fitted curve in the direction sought with a large enough effect in the repeat runs; inconclusive = weak or mixed curves; inactive = no such curve, though single readings can be large; an effect the other way counts as inactive or inconclusive.

The nature of assay [1]: qHTS assay for small molecule agonists of the p53 signaling pathway (AID 651631; calls by dose curve; also: nearly all actives have a fitted effect of over 15% in size; also: potency is read from the fitted curve at half-maximal effect). A digest of the protocol: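 Quantitative high-throughput format: 4,000 p53RE-bla HCT-116 cells/well, 5 h pre-incubation, 16 h compound exposure at 37 °C, 2 h room-temperature substrate step, fluorescence intensity measured.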
A general note: Quantitative high-throughput screening tests each substance at several concentrations.

Assay [2] can be described thus: qHTS assay for small molecules that induce genotoxicity in human embryonic kidney cells expressing luciferase-tagged ATAD5 (AID 651632). Also: nearly all actives have a fitted effect of over 15% in size. A digest of the protocol:
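Cells were seeded at 2,000 per well, dosed with compound, and incubated 16 hr at 37C in 5% CO2. Luciferase activity was then quantified after a 30 min room-temperature incubation with Amplite.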

A short description of assay [3]: qHTS assay for small molecule agonists of the p53 signaling pathway - cell viability (AID 651633; calls by dose curve;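 also: p53RE-bla HCT reporter cells with a stable beta-lactamase p53 reporter; nearly all actives have a fitted effect of over 30% in size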). A digest of the protocol:
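p53RE-bla cells, seeded at 4,000 per well and rested 5 h at 37 C/5% CO2, received compounds in DMSO for 16 h at 37 C. CellTiter-Glo was then added, and luminescence was read after 30 min at room temperature to gauge cytotoxicity.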

A short description of assay [4]: qHTS assay for small molecules that induce genotoxicity in human embryonic kidney cells expressing luciferase-tagged ATAD5 - cell viability (AID 651634; calls by dose curve; also: nearly all actives have a fitted effect of over 25% in size). The gist of the method:
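Cells (HEK293T, luciferase-tagged ATAD5) are seeded at 2,000 per well, dosed with compound or DMSO vehicle, and incubated 15.5 hr at 37C and 5% CO2. CellTiter-Fluor is added for 30 min before fluorescence is measured.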

A short description of assay [5]: qHTS assay for small molecule disruptors of the mitochondrial membrane potential - cell viability (AID 720634; calls by dose curve;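 also: human HepG2 liver cancer cells; nearly all actives have a fitted effect of over 20% in size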). A digest of the protocol:
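Cytotoxicity was measured by ATP quantitation in HepG2 wells that had first been treated with compound for 1 hr and stained with m-MPI dye; CellTiter-Glo incubation was 30 min at room temperature.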

Assay [6] is described as follows: qHTS assay for small molecule disruptors of the mitochondrial membrane potential (AID 720635). Also: potency is read from the fitted curve at half-maximal effect. A digest of the protocol: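 HepG2 cells (2,000/well) attached overnight at 37C, then took compound for 1 hr at 37C, 5% CO2. Mito-MPS dye was added for 30 min; fluorescence was read at 490/535 nm (monomers) and 540/590 nm (aggregates).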
Assay [7] in a line: qHTS assay to test for compound auto fluorescence at 590 nm (red) in HepG2 cells (AID 720674). A digest of the protocol:
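Intrinsic compound fluorescence in the red window (Ex/Em 540/590 nm) is measured in attached HepG2 cells exposed for 1 hr, DMSO vehicle as baseline, benchmarked to Rose Bengal sodium.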

The nature of assay [8]: qHTS assay to test for compound auto fluorescence at 535 nm (green) in HepG2 cells (AID 720675).
Assay [9] in a line: qHTS assay to test for compound auto fluorescence at 460 nm (blue) in HEK293 cells (AID 720678). The gist of the method: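 HEK293 cells (2,000 per well, medium with 10% dialyzed FBS) attached for 4-5 hr at 37C, then received compound and stood overnight at 37C, 5% CO2. Blue fluorescence was read at Ex/Em 405/460 nm and expressed relative to triamterene.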
Assay [10] in a line: qHTS assay to test for compound auto fluorescence at 535 nm (green) in HEK293 cells (AID 720680).
The nature of assay [11]: qHTS assay to test for compound auto fluorescence at 590 nm (red) in HEK293 cell free culture (AID 720683). A digest of the protocol:
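Tox21 10K library compounds were pinned into cell-free DMEM with 10% FBS and fluorescence was read at excitation 540 nm. Activity is expressed as Rose Bengal sodium equivalency.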

A short description of assay [12]: qHTS assay to test for compound auto fluorescence at 590 nm (red) in HepG2 cell free culture (AID 720684). A digest of the protocol: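 Readout: intrinsic compound fluorescence at 590 nm emission after 540 nm excitation, scaled to Rose Bengal sodium. Matrix was cell-free MEM with 10% FBS; DMSO vehicle wells served as control.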
Assay [13] in a line: qHTS assay to test for compound auto fluorescence at 460 nm (blue) in HepG2 cell free culture (AID 720685). The gist of the method: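 Cell-free plates of MEM plus 10% FBS received 23 nL compound or DMSO vehicle; blue-channel (405/460 nm) intensity scored against triamterene as reference fluorophore.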
Assay [14] in a line: qHTS assay to test for compound auto fluorescence at 535 nm (green) in HepG2 cell free culture (AID 720686).
The nature of assay [15]: qHTS assay to test for compound auto fluorescence at 460 nm (blue) in HepG2 cells (AID 720687). The gist of the method: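 Cells (2,000/well in MEM with 10% FBS) attached overnight at 37 C, then were exposed to compound or DMSO for 1 hr at 37 C, 5% CO2. Fluorescence read at Ex/Em 405/460 nm, expressed as triamterene-equivalent signal.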
Assay [16] deals with Glucocorticoid receptor (Homo sapiens) (UniProt P04150). The experiment in a line: qHTS assay to identify small molecule agonists of the glucocorticoid receptor (GR) signaling pathway (AID 720691; active = well fitted activation curve with a large enough effect in the signal ratio in the repeat runs, not every such curve was filed as active; the % refers to the signal ratio; also: potency is read from the fitted curve at half-maximal effect). The conditions noted are these: GR-bla HeLa, beta-lactamase reporter ratio, 18 h; activation: at 62.4 µM (top of the series) unless noted. The gist of the method: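 Steps: seed GR-bla HeLa cells, incubate 4 h at 37 C/5% CO2; pin-transfer DMSO-dissolved compounds; incubate 18 h at 37 C; add LiveBLAzer B/G FRET substrate; after 2 h at room temperature, measure fluorescence.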
Sequence of Glucocorticoid receptor (Homo sapiens) (P04150 whole entry, looked up): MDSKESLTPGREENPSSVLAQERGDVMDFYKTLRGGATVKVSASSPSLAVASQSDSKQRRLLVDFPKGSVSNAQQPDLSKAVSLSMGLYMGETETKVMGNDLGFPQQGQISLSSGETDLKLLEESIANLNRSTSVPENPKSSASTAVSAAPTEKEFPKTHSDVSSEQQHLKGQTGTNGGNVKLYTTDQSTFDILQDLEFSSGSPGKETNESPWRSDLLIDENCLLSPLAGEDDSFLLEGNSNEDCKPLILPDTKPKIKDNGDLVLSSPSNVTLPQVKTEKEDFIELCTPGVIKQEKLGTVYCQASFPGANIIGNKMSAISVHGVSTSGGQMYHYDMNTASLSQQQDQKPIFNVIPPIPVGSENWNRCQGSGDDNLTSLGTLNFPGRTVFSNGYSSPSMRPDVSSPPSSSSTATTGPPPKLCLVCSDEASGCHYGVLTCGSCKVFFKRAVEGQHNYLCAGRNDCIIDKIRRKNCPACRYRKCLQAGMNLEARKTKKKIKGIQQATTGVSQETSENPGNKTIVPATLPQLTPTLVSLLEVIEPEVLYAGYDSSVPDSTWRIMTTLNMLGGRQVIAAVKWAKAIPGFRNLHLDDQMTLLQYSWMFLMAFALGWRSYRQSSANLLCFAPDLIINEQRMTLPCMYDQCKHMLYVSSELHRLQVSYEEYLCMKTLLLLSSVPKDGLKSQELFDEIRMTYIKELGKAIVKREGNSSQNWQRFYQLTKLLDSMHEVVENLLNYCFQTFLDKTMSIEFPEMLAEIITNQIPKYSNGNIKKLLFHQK

Assay [17] shares this target. The experiment in a line: qHTS assay to identify small molecule antagonists of the glucocorticoid receptor (GR) signaling pathway (AID 720692; active = well fitted inhibition curve with a large enough effect in the signal ratio in the repeat runs, not every such curve was filed as active; the % refers to the signal ratio). The gist of the method: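 Antagonism was scored as loss of dexamethasone-driven (5 nM final) reporter signal in HeLa cells bearing a glucocorticoid response element–beta-lactamase construct, after 18 h compound exposure at 37 C and 2 h FRET substrate loading.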

Assay [18] is described as follows: qHTS assay to test for compound auto fluorescence at 590 nm (red) in HEK293 cells (AID 720679). The gist of the method:
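HEK293 cells (2,000/well, medium with 10% dialyzed FBS) attached for 4-5 hr at 37C, received 23 nL compound and were incubated overnight at 37C, 5% CO2. Red fluorescence was then read at 540/590nm Ex/Em, referenced to Rose Bengal sodium.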

Assay [19] in a line: qHTS assay to test for compound auto fluorescence at 460 nm (blue) in HEK293 cell free culture (AID 720681). The gist of the method: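 Test compounds were pinned into cell-free culture medium (DMEM with 10% FBS) and fluorescence was read directly at Ex/Em 405/460 nm. Signals were expressed as fluorescence equivalents of triamterene, with DMSO vehicle as control.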
Assay [20] in a line: qHTS assay to test for compound auto fluorescence at 535 nm (green) in HEK293 cell free culture (AID 720682). The gist of the method:
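Measurement is a direct plate read of green fluorescence (485 nm in, 535 nm out) after compound addition to serum-supplemented DMEM lacking cells, with fluorescein used to express intensities.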
% is scaled to controls: 0 for no effect and ±100 for the full control effect.

As for `N=c1ccn2c(n1)O[C@H]1[C@H](O)[C@@H](CO)O[C@H]12`, the Potency in [1] is 1.5 µM (active) and 1.72 µM (active). Further, the Potency result in assay [2], in assay [3], in assay [4], in assay [5], in assay [6] and in assay [7] was “inactive” in each case. Also, the Potency result in assay [8], in assay [11], in [12], in [14], in assay [16] and in assay [17] was “inactive” throughout. Besides, the compound was classed as inactive in assay [9], in assay [10], in [13] and in assay [15].
As for `OCCNCc1ccccc1`, the Potency result in assay [1], in assay [2], in [3], in assay [4], in assay [5] and in assay [6] was “inactive” in each case. Moreover, the Potency result in [7], in assay [18], in assay [11], in assay [12], in assay [14] and in [16] was “inactive” throughout. For the same compound, the Potency result in assay [17] is “inactive”. Further, the result in [9], in assay [10], in assay [19], in assay [20], in assay [13] and in assay [15] was inactive.
Consider `C/C(=C(\CCOP(=O)(O)O)SC(=O)c1ccccc1)N(C=O)Cc1cnc(C)nc1N`, for which the Potency entry in assay [1], in [2], in assay [3], in assay [4], in [5] and in assay [6] was “inactive” each time. The fluorescence, relative to Rose Bengal in [7] is -0.226% [at 18.6 µM]. Also, the fluorescence, % of fluorescein control was -0.0371% [at 18.6 µM] in assay [8] and -0.0244% [at 18.6 µM] in assay [14]. For the same compound, the fluorescence, % of triamterene in [9] was -0.0569% [at 18.6 µM]. The fluorescence, % of fluorescent control was 0.166% [at 18.6 µM] in assay [18], -0.0157% [at 18.6 µM] in [19], -0.035% [at 18.6 µM] in [13] and -0.293% [at 18.6 µM] in assay [15]. Moreover, the fluorescence, % of fluorescein in assay [10] is -0.205% [at 18.6 µM]. In assay [20], the activity change is 0.0312% [at 18.6 µM]. Moreover, in [12], the fluorescence, % of Rose Bengal was 0.0762% [at 18.6 µM]. Further, the Potency in assay [16] is 11.5 µM (active).
For `O=[N+]([O-])c1ccc2[nH]ncc2c1`, the Potency result in [1], in assay [2], in assay [3], in assay [4], in [5] and in assay [7] was “inactive” throughout. The Potency entry in assay [18], in assay [11], in assay [12], in assay [14], in assay [16] and in assay [17] was “inactive” each time. Besides, in assay [6], the Potency is 38.5 µM (active). For the same compound, the result in [9], in [10], in assay [19], in assay [20] and in assay [15] was inactive.
Turning to `O=C(O)c1ccco1`, the Potency result in [1], in assay [2], in [3], in assay [4], in assay [5] and in assay [6] was “inactive” throughout. Moreover, the Potency entry in assay [7], in [18], in assay [11], in [12] and in [14] was “inactive” each time. Besides, the compound was classed as inactive in assay [9], in assay [10], in [19], in assay [20], in [13] and in assay [15].
With `CC[N+]1(CC)CCC(=C(c2ccccc2)c2ccccc2)C1C` (centres undefined), the Potency result in assay [1], in assay [2], in [3], in assay [4], in [5] and in assay [6] was “inactive” each time. Further, the Potency entry in assay [7], in assay [8], in assay [18], in assay [11], in assay [12] and in assay [14] was “inactive” throughout. For the same compound, the Potency result in [16] was “inactive”. For the same compound, the compound was called inactive in assay [9], in [10], in [20], in [13] and in assay [15].
As for `Cc1ccccc1S(=O)(=O)O`, the Potency entry in [1], in [2], in [3], in [4], in [5] and in assay [6] was “inactive” each time. The Potency result in assay [7], in assay [8], in assay [18], in [11], in assay [12] and in [14] was “inactive” throughout. Moreover, the outcome in assay [9], in assay [10], in [20], in assay [13] and in [15] was inactive.
